High-throughput results as filed in PubChem.
Shown are actives, neighbours in structure and some others; about 19% of the full set was active somewhere.
IL1B secr inh = qHTS for Inhibitors of Inflammasome Signaling: IL-1-beta AlphaLISA Primary Screen | THP-1 LPS/ATP IL-1B secretion, AlphaLISA, 16 h; stronger effect = lower value | activity change, % at 57.5 µM | 360,000 compounds, 4.7% hits | AID 743279, 2014; in the data active = activity change below about -50%; inconclusive = mostly about -30% to -49%
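Secreted IL-1B measured by AlphaLISA bead assay after 16 h compound exposure of THP-1 cells; compounds (final up to 57.5 uM) added 1 h before LPS (250 ng/mL) and ATP (1.25 mM) stimulation; lower signal means less secretion.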
TDP1 inh = qHTS Assay for Inhibitors of Tyrosyl-DNA Phosphodiesterase (TDP1); Tyrosyl-DNA phosphodiesterase 1 (Homo sapiens), Q9NUW8; Potency, µM (top dose mostly 130 µM), without a hit: top-dose activity change, negative = inhibition, hits mostly inhibitors; 350,000 compounds, 0.28% hits; recombinant TDP1, AlphaScreen DNA substrate cleavage; also: potency is read from the fitted curve at half-maximal effect; nearly all actives have a fitted effect of over 40% in size
Target sequence (Q9NUW8 whole entry, looked up): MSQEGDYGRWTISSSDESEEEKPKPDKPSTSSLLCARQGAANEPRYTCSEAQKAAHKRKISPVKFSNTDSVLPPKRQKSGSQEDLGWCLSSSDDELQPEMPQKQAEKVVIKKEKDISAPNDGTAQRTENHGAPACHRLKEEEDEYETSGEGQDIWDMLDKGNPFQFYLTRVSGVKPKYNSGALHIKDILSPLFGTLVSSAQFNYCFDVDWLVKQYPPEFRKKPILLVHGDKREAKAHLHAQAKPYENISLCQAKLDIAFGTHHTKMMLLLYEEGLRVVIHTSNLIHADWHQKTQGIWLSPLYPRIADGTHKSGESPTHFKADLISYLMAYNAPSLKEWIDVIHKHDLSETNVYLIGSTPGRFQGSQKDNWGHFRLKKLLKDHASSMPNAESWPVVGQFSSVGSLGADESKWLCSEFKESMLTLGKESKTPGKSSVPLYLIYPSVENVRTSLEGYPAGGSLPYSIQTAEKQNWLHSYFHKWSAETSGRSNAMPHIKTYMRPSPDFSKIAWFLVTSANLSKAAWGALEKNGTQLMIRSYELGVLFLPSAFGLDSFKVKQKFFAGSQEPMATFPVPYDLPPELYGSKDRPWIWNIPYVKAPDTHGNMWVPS
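Enzyme-compound mixtures sat 15 min at room temperature, followed by a 5 min reaction with 15 nM final substrate and 10 min with AlphaScreen beads. Recombinant human Tdp1 was used at 1 nM final.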
TDP1 cell noCPT = qHTS for Inhibitors of human tyrosyl-DNA phosphodiesterase 1 (TDP1): qHTS in cells in absence of CPT; DT40 Tdp1-/- hTDP1 cells, no CPT, ATP luminescence, 48 h; Potency, µM (highest dose often 46.2 µM), for inactives: at the top dose activity change, negative = growth inhibition, most hits filed as inhibitors; 420,000 compounds, 15% hits; AID 686978, 2013; also: potency is read from the fitted curve at half-maximal effect; nearly all actives have a fitted effect of over 55% in size
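Cells were dispensed at 400 per well, compounds added by pin tool, plates incubated ≥48 hr at 37 °C, then CellTiter-Glo added for 30 min at room temperature before luminescence reading. Line: DT40 Tdp1-/- complemented with hTDP1; camptothecin omitted.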
Giardia killer = Small Molecules that selectively kill Giardia lamblia: qHTS; Giardia lamblia trophozoite viability; activity change, % at 7.66 µM, hits read low; 340,000 compounds, 0.15% hits; AID 540267, 2011; in the data active = activity change below about -80%; inconclusive = between about -30% and that limit;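 also: parasites exposed to compound for two days anaerobically before the ATP read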
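ATP-content bioluminescence gauges trophozoite survival. Cells (100/well) receive compound and incubate anaerobically for 48 hrs at 37 deg C; detection reagent follows for 15-30 min at room temperature.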
ELG1 repair inh = qHTS screen for small molecules that inhibit ELG1-dependent DNA repair in human embryonic kidney (HEK293T) cells expressing luciferase-tagged ELG1; 330,000 compounds, 2.3% hits; HEK293T ELG1-luciferase reporter, luminescence, 16 h; DNA damage induced by 5-fluorouridine; AID 504467, 2011; Potency, µM (top dose mostly 46.1 µM), inactives show at the top dose activity change, negative = inhibition, hits mostly inhibitors; also: potency is read from the fitted curve at half-maximal effect; nearly all actives have a fitted effect of over 55% in size
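Cells (2,000 per well) received 5-fluorouridine plus test compound or DMSO and were incubated 16 hr at 37 °C, 5% CO2. Luciferase activity was read by luminescence 30 min after ONE-Glo addition; signal suppression marked inhibition of damage-induced ELG1 function.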
TDP1 cell CPT = qHTS for Inhibitors of human tyrosyl-DNA phosphodiesterase 1 (TDP1): qHTS in cells in presence of CPT; 420,000 compounds, 12% hits; chicken DT40 Tdp1-/-;hTDP1 cells + 20 nM CPT, ATP luminescence, 48 h; Potency, µM (doses to about 46.2 µM), for inactives: at the highest dose activity change, negative = growth inhibition, usual class: inhibitors; also: potency is read from the fitted curve at half-maximal effect; nearly all actives have a fitted effect of over 55% in size
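Chicken DT40 Tdp1-/- cells complemented with human TDP1, 400 cells/well, exposed to compounds plus 20 nM camptothecin for at least 48 h at 37 C; viability read as ATP content by CellTiter-Glo luminescence.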
* = called active by the depositor; [ ] = remark or other dose. Unless noted, calls follow the shape of the dose curve; as a rule, active = well fitted curve in the direction sought with a large enough effect; inconclusive = small, poorly fitted or top-dose-only effect, or another doubt; inactive = no such curve, though single readings can be large; an effect the other way counts as inactive or inconclusive. % is scaled to controls: 0 for no effect and ±100 for the full control effect.

Results for Cc1c(OCc2ccccc2)c(=O)ccn1Cc1ccc(Cl)cc1 ?
IL1B secr inh: -17.7; TDP1 inh: 4.0%; TDP1 cell noCPT: 16.4µM*; Giardia killer: -4.0; ELG1 repair inh: inconclusive; TDP1 cell CPT: inconclusive

What do the screens show for `COc1ccc(CCNC(=O)Cc2c(C)c3c(cc(C)c4c(C)c(C)oc43)oc2=O)cc1OC`?
TDP1 inh: -2.3%; TDP1 cell noCPT: -10.2%; TDP1 cell CPT: -7.8%

Results for Oc1ccc(/C=C/c2cnccn2)cc1 ?
IL1B secr inh: 17.3; TDP1 inh: -5.1%; TDP1 cell noCPT: inconclusive; Giardia killer: 14.0; ELG1 repair inh: 0.0%; TDP1 cell CPT: inconclusive

How did Cc1nn(-c2ccc(Cl)cc2)c(=O)c2ccccc12 do in these assays?
IL1B secr inh: 17.0; TDP1 inh: 2.7%; TDP1 cell noCPT: inconclusive; Giardia killer: 2.0; ELG1 repair inh: inconclusive; TDP1 cell CPT: -16.5%

How did O=C(COC(=O)c1cccs1)NCc1ccco1 do in these assays?
IL1B secr inh: 1.8; TDP1 inh: 44.7µM*; TDP1 cell noCPT: -0.7%; Giardia killer: -13.4; ELG1 repair inh: 7.0%; TDP1 cell CPT: -18.8%

What do the screens show for `O=C(CCN1C(=O)/C(=C\c2ccccc2)SC1=S)N1CCCCC1`?
IL1B secr inh: -99.6*; TDP1 inh: 0.0%; TDP1 cell noCPT: 10.3µM*; Giardia killer: -13.0; ELG1 repair inh: inconclusive; TDP1 cell CPT: 9.2µM*

Results for CCOc1ccccc1/C=N/NC(=O)c1c(C)nc2ccc(Br)cn12 ?
IL1B secr inh: 31.1; TDP1 cell noCPT: -3.7%; Giardia killer: 18.1; ELG1 repair inh: -11.2%; TDP1 cell CPT: -1.4%

Results for O=C(COc1cccc(Cl)c1)N/N=C\c1cc2ccccc2nc1Cl ?
IL1B secr inh: 12.1; TDP1 inh: 7.9%; TDP1 cell noCPT: inconclusive; Giardia killer: 1.3; ELG1 repair inh: 17.2%; TDP1 cell CPT: inconclusive

Results for O=C(CCN1C(=O)/C(=C/c2ccc(F)cc2)SC1=S)N[C@@H](CO)Cc1ccccc1 ?
IL1B secr inh: -51.6*; TDP1 inh: 3.7%; TDP1 cell noCPT: 20.6µM*; Giardia killer: 12.3; ELG1 repair inh: -0.3%; TDP1 cell CPT: 16.4µM*

Results for CCOC(=O)C1(Cc2cccc(OC)c2)CCCN(C(=O)CCN2CCCO2)C1 (stereo not given) ?
IL1B secr inh: 5.7; TDP1 inh: 4.5%; TDP1 cell noCPT: 2.7%; Giardia killer: -3.2; ELG1 repair inh: inconclusive; TDP1 cell CPT: -24.0%

How did NC(N)=N/N=C/c1ccc(OCc2ccccc2Cl)cc1 do in these assays?
IL1B secr inh: -102.6*; TDP1 inh: 7.4%; TDP1 cell noCPT: 13µM*; Giardia killer: 15.5; ELG1 repair inh: 0.2%; TDP1 cell CPT: 14.6µM*

What do the screens show for `Cn1c(SCC(=O)NN2C(=O)NC(C)(c3ccccc3)C2=O)nnc1-c1ccncc1` (stereo not given)?
IL1B secr inh: 0.0; TDP1 inh: 0.0%; TDP1 cell noCPT: 29.1µM*; Giardia killer: 13.0; ELG1 repair inh: 9.8%; TDP1 cell CPT: -14.6%

How did CC1Nc2ncnc(N3CCN(c4ccccn4)CC3)c2N(Cc2ccccc2)C1=O (stereo not given) do in these assays?
IL1B secr inh: -8.9; TDP1 cell noCPT: inconclusive; Giardia killer: 23.3; ELG1 repair inh: -3.4%; TDP1 cell CPT: inconclusive

What do the screens show for `CCc1ccccc1NC(=O)Cn1c(=O)n(Cc2ccccc2)c(=O)c2c(C)c(C(=O)N(C)C)sc21`?
TDP1 inh: 6.4%; TDP1 cell noCPT: -9.2%; TDP1 cell CPT: inconclusive

How did Cc1cc(SCC(=O)NC(=O)NCc2ccco2)nc2c(C)cccc12 do in these assays?
IL1B secr inh: 15.0; TDP1 inh: -12.9%; TDP1 cell noCPT: 29.1µM*; Giardia killer: 4.6; ELG1 repair inh: inconclusive; TDP1 cell CPT: inconclusive

Results for C[C@@H]1CNC(=O)c2c(C(=O)NCc3ccc(CNC(=O)OC(C)(C)C)cc3)ncn21 ?
IL1B secr inh: 1.1; TDP1 cell noCPT: 20.6µM*; TDP1 cell CPT: inconclusive

What do the screens show for `O=C(Nc1cccc(Br)c1)C1CCCC1`?
IL1B secr inh: 0.3; TDP1 cell noCPT: 0.4%; Giardia killer: inconclusive; TDP1 cell CPT: 1.6%

How did CCOC(=O)C1CCCN(C2=NC(=O)/C(=C/c3ccc(OC)cc3)S2)C1 (stereo not given) do in these assays?
IL1B secr inh: 24.4; TDP1 cell noCPT: inconclusive; Giardia killer: inconclusive; ELG1 repair inh: -14.7%; TDP1 cell CPT: inconclusive

Results for CC(=O)N1C[C@H]2CON(C)[C@H]2C[C@H]1c1cccc(-c2cc(Cl)cc(Cl)c2)c1 ?
IL1B secr inh: -22.8; TDP1 cell noCPT: 23.1µM*; TDP1 cell CPT: inconclusive

What do the screens show for `COc1ccc(OC)c(-c2csc(N(Cc3ccco3)C(=O)c3ccco3)n2)c1`?
IL1B secr inh: 5.3; TDP1 inh: 4.9%; TDP1 cell noCPT: 20.6µM*; Giardia killer: -4.0; ELG1 repair inh: 18.3µM*; TDP1 cell CPT: inconclusive

Results for Cc1cccc(C)c1-n1nnnc1C(c1ccccc1)N1CCN(C/C=C/c2ccccc2)CC1 (stereo not given) ?
IL1B secr inh: 21.6; TDP1 cell noCPT: 16.4µM*; TDP1 cell CPT: 20.6µM*

What do the screens show for `Cc1ccc(NC(=O)c2cc(S(=O)(=O)N3CCCCC3)ccc2N2CCOCC2)cc1`?
IL1B secr inh: -20.3; TDP1 cell noCPT: inconclusive; TDP1 cell CPT: -19.8%

How did CC1CCN(c2cc(=O)n(C3CCCCC3)c(=O)[nH]2)CC1 do in these assays?
IL1B secr inh: 19.2; TDP1 inh: 2.2%; TDP1 cell noCPT: -20.7%; Giardia killer: -5.7; ELG1 repair inh: inconclusive; TDP1 cell CPT: inconclusive

How did CC(C)Cc1nn2c(=O)cc(COC(=O)c3ccccc3NC(=O)c3ccccc3)nc2s1 do in these assays?
TDP1 inh: 6.2%; TDP1 cell noCPT: 6.1%; TDP1 cell CPT: -4.8%

How did CCc1ccc2[nH]c(=O)c(CN(CCN(C)C)C(=O)Nc3ccccc3)cc2c1 do in these assays?
IL1B secr inh: -58.6*; TDP1 inh: 5.8%; TDP1 cell noCPT: inconclusive; Giardia killer: 2.4; ELG1 repair inh: inconclusive; TDP1 cell CPT: inconclusive
